Assay in all cases: DAPPL (digital affinity profiling via proximity ligation, sequencing); 10 mM Tris-HCl pH 7.5, 50 mM NaCl, 1 mM DTT, 4% glycerol, room temperature, 30 min; GST-TFs on glutathione beads, 16-mer random dsDNA library, 0.1% formaldehyde crosslink after washing; high values mean tight binding
Assay [1] has as its target T1, FEV (Homo sapiens, UniProt Q99581 1-238).
T1 sequence: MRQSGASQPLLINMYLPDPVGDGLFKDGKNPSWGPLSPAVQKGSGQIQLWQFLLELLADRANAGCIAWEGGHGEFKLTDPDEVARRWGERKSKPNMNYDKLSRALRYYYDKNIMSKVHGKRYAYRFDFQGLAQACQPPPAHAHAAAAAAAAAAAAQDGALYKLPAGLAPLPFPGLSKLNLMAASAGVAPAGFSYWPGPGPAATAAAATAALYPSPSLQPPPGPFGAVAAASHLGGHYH
The note with it: protein: recombinant; tags: N-terminal GST; dsDNA, one strand shown. In short, it runs like this: (§1)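 After expression in yeast as GST fusions, human transcription factors were bound to glutathione beads, DNA-barcoded and mixed with a tag-only sample. The pools were incubated with 200 nmole of a 16-mer random double-stranded DNA library in Tris/NaCl/DTT/glycerol buffer (30 min, room temperature), washed and crosslinked with 0.1% formaldehyde. Proximity ligation with BsaI/T4 ligase ran for 1 h at 37 °C, before PCR amplification and sequencing on an Illumina NextSeq500. Binding signal is a hexamer's read frequency for a factor divided by its frequency for the tag-only sample.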

For assay [2], the target named is ETV5 (Homo sapiens, UniProt P41161 1-510). The note with it: protein: recombinant; tags: N-terminal GST; dsDNA, one strand shown. In short, it runs like this:
as §1

Assay [3] deals with HSF1 (Homo sapiens, UniProt Q00613 1-529). The note with it: protein: recombinant; tags: N-terminal GST; chain copies: 3; dsDNA, one strand shown. In short, it runs like this:
as §1

In assay [4] the target is T2, SPIC (Homo sapiens, UniProt Q8N5J4 1-248).
T2 sequence: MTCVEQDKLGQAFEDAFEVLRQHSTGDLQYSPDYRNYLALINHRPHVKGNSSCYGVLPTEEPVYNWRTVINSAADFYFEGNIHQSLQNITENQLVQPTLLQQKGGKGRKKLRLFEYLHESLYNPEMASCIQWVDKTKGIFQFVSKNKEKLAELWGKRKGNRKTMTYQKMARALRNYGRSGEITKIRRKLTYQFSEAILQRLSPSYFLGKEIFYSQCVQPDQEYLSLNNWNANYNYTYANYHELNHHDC
The note with it: protein: recombinant; tags: N-terminal GST; dsDNA, one strand shown. In short, it runs like this:
as §1

The target in assay [5] is ELF4 (Homo sapiens, UniProt Q99607 1-663). The note with it: protein: recombinant; tags: N-terminal GST; dsDNA, one strand shown. In short, it runs like this:
as §1

Assay [6] concerns the target T3, ELK4 (Homo sapiens, UniProt P28324-2 1-405).
T3 sequence: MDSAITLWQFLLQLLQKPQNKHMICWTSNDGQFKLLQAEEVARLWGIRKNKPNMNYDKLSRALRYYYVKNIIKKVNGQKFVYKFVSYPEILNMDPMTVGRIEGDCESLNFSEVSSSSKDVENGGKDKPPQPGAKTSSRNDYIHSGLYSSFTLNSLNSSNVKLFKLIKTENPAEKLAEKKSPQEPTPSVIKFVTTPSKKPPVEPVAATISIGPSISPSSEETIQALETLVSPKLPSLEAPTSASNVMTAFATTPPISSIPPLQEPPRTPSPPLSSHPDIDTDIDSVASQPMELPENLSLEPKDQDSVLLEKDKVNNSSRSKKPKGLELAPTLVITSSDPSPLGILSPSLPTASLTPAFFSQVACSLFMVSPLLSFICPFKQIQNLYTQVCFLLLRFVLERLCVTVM
The note with it: protein: recombinant; tags: N-terminal GST; dsDNA, one strand shown. In short, it runs like this: as §1

The target of assay [7] is T4, ETV2 (Homo sapiens, UniProt O00321 1-342).
T4 sequence: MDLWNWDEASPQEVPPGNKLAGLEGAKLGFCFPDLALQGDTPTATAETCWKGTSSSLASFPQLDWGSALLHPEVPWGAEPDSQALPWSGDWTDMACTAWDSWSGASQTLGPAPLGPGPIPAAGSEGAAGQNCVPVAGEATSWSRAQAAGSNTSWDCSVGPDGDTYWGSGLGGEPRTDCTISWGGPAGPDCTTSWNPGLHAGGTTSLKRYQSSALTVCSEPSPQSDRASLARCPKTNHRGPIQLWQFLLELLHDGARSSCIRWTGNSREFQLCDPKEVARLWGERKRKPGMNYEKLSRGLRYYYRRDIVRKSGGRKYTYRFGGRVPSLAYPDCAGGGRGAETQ
To be noted: protein: recombinant; tags: N-terminal GST; dsDNA, one strand shown. In short, it runs like this: as §1

Assay [8] has as its target T5, ELF3 (Homo sapiens, UniProt P78545 1-371).
T5 sequence: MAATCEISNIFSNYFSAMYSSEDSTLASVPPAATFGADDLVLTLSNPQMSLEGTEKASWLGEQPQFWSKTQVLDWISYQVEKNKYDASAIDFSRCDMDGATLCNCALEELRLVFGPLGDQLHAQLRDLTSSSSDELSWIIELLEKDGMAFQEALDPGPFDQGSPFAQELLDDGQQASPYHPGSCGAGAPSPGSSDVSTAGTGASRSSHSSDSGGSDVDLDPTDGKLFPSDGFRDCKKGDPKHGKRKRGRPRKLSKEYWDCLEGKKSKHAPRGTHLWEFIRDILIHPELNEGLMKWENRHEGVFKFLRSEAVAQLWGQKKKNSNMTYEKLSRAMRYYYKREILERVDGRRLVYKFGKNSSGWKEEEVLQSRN
The note with it: protein: recombinant; tags: N-terminal GST; dsDNA, one strand shown. In short, it runs like this:
as §1

Assay [9] deals with CRX (Homo sapiens, UniProt O43186 1-299). To be noted: protein: recombinant; tags: N-terminal GST; dsDNA, one strand shown. In short, it runs like this: as §1
Chain of CRX (O43186 whole entry): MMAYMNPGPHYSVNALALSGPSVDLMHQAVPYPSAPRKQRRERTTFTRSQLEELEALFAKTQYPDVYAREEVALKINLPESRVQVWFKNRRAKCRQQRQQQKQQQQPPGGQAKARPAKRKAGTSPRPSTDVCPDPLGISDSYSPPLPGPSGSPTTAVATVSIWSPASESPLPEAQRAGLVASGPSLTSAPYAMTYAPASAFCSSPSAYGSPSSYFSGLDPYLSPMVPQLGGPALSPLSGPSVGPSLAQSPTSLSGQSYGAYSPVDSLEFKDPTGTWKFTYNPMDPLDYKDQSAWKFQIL
For assay [10], the target named is ETV1 (Homo sapiens, UniProt P50549 1-477). The note with it: protein: recombinant; tags: N-terminal GST; dsDNA, one strand shown. In short, it runs like this: as §1
Chain of ETV1 (P50549 whole entry): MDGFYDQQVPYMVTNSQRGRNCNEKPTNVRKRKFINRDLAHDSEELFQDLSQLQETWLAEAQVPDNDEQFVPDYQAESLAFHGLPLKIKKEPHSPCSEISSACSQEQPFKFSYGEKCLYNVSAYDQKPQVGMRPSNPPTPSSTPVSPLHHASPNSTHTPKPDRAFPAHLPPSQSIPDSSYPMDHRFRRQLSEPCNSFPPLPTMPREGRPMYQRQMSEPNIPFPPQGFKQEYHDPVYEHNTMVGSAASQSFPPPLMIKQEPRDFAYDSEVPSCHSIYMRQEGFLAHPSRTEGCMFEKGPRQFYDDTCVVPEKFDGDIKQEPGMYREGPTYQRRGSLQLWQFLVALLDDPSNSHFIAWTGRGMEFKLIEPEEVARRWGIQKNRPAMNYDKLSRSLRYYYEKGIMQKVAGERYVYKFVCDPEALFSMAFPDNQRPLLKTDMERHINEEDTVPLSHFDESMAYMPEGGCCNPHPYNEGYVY
Assay [11] concerns the target T6, ERF (Homo sapiens, UniProt P50548 1-548).
T6 sequence: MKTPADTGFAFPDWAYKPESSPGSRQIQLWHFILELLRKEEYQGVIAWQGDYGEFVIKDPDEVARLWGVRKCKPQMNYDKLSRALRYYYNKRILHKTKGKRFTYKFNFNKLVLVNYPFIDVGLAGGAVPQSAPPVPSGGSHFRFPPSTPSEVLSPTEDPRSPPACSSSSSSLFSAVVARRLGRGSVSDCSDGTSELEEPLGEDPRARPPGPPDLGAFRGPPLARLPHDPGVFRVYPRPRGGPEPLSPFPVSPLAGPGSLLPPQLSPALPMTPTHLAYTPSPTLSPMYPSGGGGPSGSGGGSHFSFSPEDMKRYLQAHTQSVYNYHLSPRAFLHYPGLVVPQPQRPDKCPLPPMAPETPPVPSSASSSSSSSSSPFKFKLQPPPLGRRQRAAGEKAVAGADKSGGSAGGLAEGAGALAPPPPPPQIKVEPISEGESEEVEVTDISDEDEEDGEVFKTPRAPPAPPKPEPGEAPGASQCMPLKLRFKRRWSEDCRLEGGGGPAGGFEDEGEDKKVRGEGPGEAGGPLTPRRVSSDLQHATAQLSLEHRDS
The note with it: protein: recombinant; tags: N-terminal GST; dsDNA, one strand shown. In short, it runs like this: as §1

Assay [12] addresses T7, ETV3L (Homo sapiens, UniProt Q6ZN32 1-361).
T7 sequence: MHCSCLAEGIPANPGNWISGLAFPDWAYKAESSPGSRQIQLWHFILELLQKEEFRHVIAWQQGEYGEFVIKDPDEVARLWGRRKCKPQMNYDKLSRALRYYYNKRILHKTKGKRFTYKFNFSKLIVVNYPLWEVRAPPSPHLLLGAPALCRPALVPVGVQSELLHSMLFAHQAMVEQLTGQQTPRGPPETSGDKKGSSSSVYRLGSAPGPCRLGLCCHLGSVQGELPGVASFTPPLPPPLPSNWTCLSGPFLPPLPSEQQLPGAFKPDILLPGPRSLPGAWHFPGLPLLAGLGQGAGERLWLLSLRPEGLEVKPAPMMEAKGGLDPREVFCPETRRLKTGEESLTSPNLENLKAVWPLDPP
To be noted: protein: recombinant; tags: N-terminal GST; dsDNA, one strand shown. In short, it runs like this: as §1

Assay [13] addresses T8, ETS2 (Homo sapiens, UniProt P15036 1-469).
T8 sequence: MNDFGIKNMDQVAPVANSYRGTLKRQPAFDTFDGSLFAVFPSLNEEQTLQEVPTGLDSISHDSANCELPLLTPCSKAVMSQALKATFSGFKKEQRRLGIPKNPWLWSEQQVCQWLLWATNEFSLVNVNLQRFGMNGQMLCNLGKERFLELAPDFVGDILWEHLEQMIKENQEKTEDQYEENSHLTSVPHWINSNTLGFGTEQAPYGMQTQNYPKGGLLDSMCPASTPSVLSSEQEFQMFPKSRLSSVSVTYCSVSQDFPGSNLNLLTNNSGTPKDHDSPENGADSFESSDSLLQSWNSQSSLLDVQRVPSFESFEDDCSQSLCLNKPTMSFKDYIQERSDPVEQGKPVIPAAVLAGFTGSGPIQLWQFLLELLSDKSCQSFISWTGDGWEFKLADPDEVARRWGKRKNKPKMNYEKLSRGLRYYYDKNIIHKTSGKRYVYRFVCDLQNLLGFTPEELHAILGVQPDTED
To be noted: protein: recombinant; tags: N-terminal GST; dsDNA, one strand shown. In short, it runs like this:
as §1

The target in assay [14] is T9, SPDEF (Homo sapiens, UniProt O95238 1-335).
T9 sequence: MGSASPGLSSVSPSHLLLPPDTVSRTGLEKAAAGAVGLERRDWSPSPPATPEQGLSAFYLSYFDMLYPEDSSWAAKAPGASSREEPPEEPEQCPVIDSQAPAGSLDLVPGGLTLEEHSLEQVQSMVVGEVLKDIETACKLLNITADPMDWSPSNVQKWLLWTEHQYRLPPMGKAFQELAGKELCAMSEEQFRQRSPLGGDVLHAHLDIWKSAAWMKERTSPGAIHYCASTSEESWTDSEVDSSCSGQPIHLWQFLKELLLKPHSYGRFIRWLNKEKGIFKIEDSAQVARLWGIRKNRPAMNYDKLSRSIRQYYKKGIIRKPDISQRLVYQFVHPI
To be noted: protein: recombinant; tags: N-terminal GST; dsDNA, one strand shown. In short, it runs like this:
as §1

In assay [15] the target is T10, ETV7 (Homo sapiens, UniProt Q9Y603 1-341).
T10 sequence: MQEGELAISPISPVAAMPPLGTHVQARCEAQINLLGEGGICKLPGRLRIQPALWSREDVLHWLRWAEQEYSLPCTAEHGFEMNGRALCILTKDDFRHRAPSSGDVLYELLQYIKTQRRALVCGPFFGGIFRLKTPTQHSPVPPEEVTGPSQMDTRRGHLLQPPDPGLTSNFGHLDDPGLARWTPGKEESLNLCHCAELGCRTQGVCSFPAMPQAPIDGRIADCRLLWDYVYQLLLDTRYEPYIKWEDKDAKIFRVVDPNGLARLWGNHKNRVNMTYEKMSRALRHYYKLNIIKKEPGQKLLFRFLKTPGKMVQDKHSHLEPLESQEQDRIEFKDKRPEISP
To be noted: protein: recombinant; tags: N-terminal GST; dsDNA, one strand shown. In short, it runs like this:
as §1

For assay [16], the target named is T11, ELF5 (Homo sapiens, UniProt Q9UKW6-2 1-255).
T11 sequence: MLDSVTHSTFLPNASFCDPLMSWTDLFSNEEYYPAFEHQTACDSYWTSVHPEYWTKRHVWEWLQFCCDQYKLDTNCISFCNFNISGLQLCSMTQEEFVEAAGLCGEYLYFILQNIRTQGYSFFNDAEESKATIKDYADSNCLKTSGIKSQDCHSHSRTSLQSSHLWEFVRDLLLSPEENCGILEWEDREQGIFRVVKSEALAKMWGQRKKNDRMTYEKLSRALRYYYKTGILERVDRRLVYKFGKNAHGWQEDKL
To be noted: protein: recombinant; tags: N-terminal GST; dsDNA, one strand shown. In short, it runs like this: as §1

Assay [17] addresses T12, ETV3 (Homo sapiens, UniProt P41162-2 1-143).
T12 sequence: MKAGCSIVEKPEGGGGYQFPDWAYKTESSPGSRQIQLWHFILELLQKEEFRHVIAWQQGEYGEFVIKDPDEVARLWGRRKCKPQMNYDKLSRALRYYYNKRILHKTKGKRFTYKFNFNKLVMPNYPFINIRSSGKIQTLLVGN
The note with it: protein: recombinant; tags: N-terminal GST; dsDNA, one strand shown. In short, it runs like this: as §1

The target in assay [18] is ETV6 (Homo sapiens, UniProt P41212 1-452). To be noted: protein: recombinant; tags: N-terminal GST; dsDNA, one strand shown. In short, it runs like this: as §1
Chain of ETV6 (P41212 whole entry): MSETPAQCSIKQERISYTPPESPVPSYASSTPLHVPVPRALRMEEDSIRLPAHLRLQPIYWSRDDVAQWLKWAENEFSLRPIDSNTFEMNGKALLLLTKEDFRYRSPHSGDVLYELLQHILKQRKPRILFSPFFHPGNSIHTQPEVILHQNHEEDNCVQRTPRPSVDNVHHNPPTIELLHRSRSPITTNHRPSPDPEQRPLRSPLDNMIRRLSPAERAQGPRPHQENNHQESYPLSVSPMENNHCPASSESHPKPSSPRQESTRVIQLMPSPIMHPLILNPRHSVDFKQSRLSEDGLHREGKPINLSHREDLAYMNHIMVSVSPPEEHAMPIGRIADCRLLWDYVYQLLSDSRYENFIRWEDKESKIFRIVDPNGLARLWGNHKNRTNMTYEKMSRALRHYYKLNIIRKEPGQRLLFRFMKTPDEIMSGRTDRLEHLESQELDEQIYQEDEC

This note sets out measurements from paper PMC7862700, “An all-to-all approach to the identification of sequence-specific readers for epigenetic DNA modifications on cytosine”.

Chain of HSF1 (Q00613 whole entry): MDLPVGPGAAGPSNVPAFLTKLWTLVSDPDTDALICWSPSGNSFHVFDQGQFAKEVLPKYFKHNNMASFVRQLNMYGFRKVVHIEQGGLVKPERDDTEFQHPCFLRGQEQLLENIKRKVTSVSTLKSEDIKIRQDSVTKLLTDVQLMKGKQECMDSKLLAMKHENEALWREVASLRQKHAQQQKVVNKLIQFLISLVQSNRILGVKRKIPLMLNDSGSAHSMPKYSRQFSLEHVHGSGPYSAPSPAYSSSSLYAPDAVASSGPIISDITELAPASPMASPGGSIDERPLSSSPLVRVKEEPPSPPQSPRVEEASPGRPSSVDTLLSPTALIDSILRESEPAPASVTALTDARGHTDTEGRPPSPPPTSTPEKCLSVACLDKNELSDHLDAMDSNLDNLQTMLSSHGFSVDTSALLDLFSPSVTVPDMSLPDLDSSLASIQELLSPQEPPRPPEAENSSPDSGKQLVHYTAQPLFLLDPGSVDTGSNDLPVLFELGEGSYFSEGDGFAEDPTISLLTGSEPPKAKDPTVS
Chain of ELF4 (Q99607 whole entry): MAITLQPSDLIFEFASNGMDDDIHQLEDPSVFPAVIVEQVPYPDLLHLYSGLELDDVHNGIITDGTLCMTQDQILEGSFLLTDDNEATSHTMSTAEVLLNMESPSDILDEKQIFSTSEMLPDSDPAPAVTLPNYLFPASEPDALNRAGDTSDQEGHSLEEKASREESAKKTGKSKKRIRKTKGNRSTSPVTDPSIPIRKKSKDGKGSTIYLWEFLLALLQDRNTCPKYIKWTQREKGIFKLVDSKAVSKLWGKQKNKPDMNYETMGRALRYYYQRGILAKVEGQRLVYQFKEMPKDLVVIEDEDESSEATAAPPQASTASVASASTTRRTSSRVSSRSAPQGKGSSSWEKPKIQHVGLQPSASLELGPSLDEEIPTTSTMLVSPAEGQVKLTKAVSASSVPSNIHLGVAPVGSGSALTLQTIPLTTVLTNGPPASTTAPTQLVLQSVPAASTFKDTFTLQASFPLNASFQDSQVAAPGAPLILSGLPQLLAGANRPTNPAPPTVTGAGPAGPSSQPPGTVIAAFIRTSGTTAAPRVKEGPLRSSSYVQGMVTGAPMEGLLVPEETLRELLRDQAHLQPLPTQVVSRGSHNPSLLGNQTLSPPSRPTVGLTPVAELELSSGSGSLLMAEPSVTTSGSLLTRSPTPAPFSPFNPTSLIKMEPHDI
Chain of ETV5 (P41161 whole entry): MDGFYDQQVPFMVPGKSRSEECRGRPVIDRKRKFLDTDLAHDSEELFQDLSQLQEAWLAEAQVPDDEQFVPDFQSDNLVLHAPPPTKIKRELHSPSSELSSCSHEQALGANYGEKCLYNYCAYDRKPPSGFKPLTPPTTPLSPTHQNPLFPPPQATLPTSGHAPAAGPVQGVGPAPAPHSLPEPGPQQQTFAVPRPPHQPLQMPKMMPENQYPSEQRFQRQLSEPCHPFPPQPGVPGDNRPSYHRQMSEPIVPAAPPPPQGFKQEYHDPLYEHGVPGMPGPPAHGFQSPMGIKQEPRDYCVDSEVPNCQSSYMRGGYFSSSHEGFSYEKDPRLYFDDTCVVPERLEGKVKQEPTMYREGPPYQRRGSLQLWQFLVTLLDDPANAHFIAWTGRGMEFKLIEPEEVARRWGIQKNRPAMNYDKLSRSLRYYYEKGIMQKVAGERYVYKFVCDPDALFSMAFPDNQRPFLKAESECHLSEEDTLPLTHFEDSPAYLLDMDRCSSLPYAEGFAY

With TCTCTA, the binding signal was 1.32 fold enrichment (6-mer frequency, TF over GST control) in [1]; 1.21 fold enrichment (6-mer frequency, TF over GST control) in assay [2]; 1.74 fold enrichment (6-mer frequency, TF over GST control) in assay [3]; 1.38 fold enrichment (6-mer frequency, TF over GST control) in [4]; 1.25 fold enrichment (6-mer frequency, TF over GST control) in assay [5]; 1.22 fold enrichment (6-mer frequency, TF over GST control) in assay [6]. The binding signal in [7] is 1.24 fold enrichment (6-mer frequency, TF over GST control); in [8] it was 1.28 fold enrichment (6-mer frequency, TF over GST control); in assay [9] it was 1.56 fold enrichment (6-mer frequency, TF over GST control); in assay [10], 1.2 fold enrichment (6-mer frequency, TF over GST control); in [11] it was 1.24 fold enrichment (6-mer frequency, TF over GST control); in [12], 1.29 fold enrichment (6-mer frequency, TF over GST control). The binding signal was 1.22 fold enrichment (6-mer frequency, TF over GST control) in assay [13]; 1.24 fold enrichment (6-mer frequency, TF over GST control) in assay [14]; 1.34 fold enrichment (6-mer frequency, TF over GST control) in assay [15]; 1.21 fold enrichment (6-mer frequency, TF over GST control) in assay [16]; 1.3 fold enrichment (6-mer frequency, TF over GST control) in [17]; 1.21 fold enrichment (6-mer frequency, TF over GST control) in assay [18].
